Measurements from PubChem BioAssay (NCI).
The panel holds about 83,000 compounds, 20% with a hit somewhere; the sample as a whole holds those more often.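 Percent growth is the endpoint: 0 to 100 indicates growth inhibition (40 means 60% inhibition), 0 means no net growth, and negative values indicate cell death.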 Values without a mark were called inactive. Calls of active or inactive are those of the source. Rule for the calls: active = growth percent below 10; inactive = the rest.

system: HL-60(TB) leukemia; assay: NCI-60 one-dose screen, 48 h (100 = growth as untreated, 0 = no growth, -100 = all killed); settings: 10 µM unless noted

Structure (SMILES) | growth
COc1c(Cl)ccc2c(-c3nc4cc(Cl)c(F)cc4s3)cc(=O)oc12 | -18.1% (active)
Cc1ccc(N=c2nc3sc4c(C)ccc(C)c4n3c(N)c2C#N)cc1 | 108%
COc1ccc(C(=O)Cn2c(C(=O)c3ccc(Cl)cc3)nc3ccccc32)cc1 | 42.2%
